Screening results as filed in PubChem.
An excerpt weighted towards active compounds, which were near 3.4% of everything screened.
HGIII-sPLA2 inh = Blocks human group III sPLA2 activity | hit rate 0.56% among 370,000 | inhibition, % at 12.2 µM | QFRET BODIPY PC-A2 liposome hydrolysis, fluorescence | Q9NZ20;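 active = inhibition above mean plus 3 SD of compounds lying within the high and low control bounds, cut at about 19% in these data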
NRP1-CendR mod = NRP-1/CendR interaction modulation. hit rate 0.85% among 360,000. FAM-RPARPAR peptide binding to NRP-1, fluorescence polarization. AID 602438. O14786. inhibition, % at 25 µM;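 active = inhibition or corrected inhibition above about 18%, plus a signal ratio from 0.5 to 1.5, limit read from the data, passing the limit was not always enough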
ADAM10 inh = ADAM10 inhibition, QFRET primary screen. AID 720582. hit rate 0.62% among 370,000. O14672. recombinant ADAM10, EDANS/DABCYL FRET peptide cleavage, 3 h. inhibition, % at 7 µM;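 active = inhibition above a per-campaign cutoff equal to the mean of compounds falling between control-based bounds plus 3 SD, cut at about 20% in these data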
Target sequence (O14672 214-748 limits assumed): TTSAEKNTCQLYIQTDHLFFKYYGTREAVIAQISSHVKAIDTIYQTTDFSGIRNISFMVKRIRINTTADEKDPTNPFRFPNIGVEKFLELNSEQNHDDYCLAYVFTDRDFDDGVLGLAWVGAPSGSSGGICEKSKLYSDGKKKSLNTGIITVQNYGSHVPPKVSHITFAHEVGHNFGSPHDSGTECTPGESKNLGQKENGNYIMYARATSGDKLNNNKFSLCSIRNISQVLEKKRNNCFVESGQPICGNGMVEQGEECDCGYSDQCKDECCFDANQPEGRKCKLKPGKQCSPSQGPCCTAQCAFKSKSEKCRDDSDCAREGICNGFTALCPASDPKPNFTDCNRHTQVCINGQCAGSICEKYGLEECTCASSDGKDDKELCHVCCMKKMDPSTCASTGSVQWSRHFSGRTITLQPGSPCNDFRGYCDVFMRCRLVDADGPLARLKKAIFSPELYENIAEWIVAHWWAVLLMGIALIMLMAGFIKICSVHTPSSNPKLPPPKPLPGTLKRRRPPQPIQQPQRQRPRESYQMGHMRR
proKLK7 act = proKLK7 (human) activation, primary screen. hit rate 0.9% among 370,000. purified proKLK7, EDANS-DABCYL substrate fluorescence; 100% is mature enzyme control, 0% vehicle. activation, % at 7 µM. AID 652039;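 active = activation above the mean of all tested compounds plus 3 SD, computed per campaign excluding outliers beyond control limits, cut at about 13% in these data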
ADAM17 inh = inhibits human ADAM17; hit rate 0.83% among 370,000; inhibition, % at 6.95 µM; P78536; AID 720648; recombinant ADAM17, EDANS/DABCYL FRET peptide cleavage;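 active = inhibition above the mean of compounds lying between control limits plus 3 SD, set per campaign, cut at about 8.5% in these data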
proKLK7 act conf = proKLK7 activation, confirmation. shares compounds with proKLK7 act. purified proKLK7, EDANS-DABCYL substrate fluorescence; scaled: vehicle 0, mature enzyme 100. activation, % at 7 µM. hit rate 68% among 3,200;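 active = activation, as change over the incubation, above the mean of all tested compounds plus 3 SD, cut at about 13% in these data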
EDANS interfere = counter-screen for kallikrein-7 activators: EDANS-DABCYL optical interference | shares compounds with proKLK7 act | EDANS-DABCYL substrate fluorescence interference, no enzyme, 4 h; solvent 0%, active enzyme control 100% | activation, % at 7 µM | hit rate 80% among 3,200 | AID 686952;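 active = activation above the all-compound mean plus 3 SD, ignoring values outside control-based bounds, cut at about 4.8% in these data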;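 also: value is the 4 h activation minus the activation read at time zero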
EDANS interf = EDANS fluorescence interference in dose response, no enzyme. EDANS-DABCYL peptide fluorescence interference. EC50, µM. shares compounds with proKLK7 act. AID 720493. hit rate 20% among 250;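 active = compounds that raise the fluorescence signal in this interference counterscreen, with EC50 at or below 10 µM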;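 also: intact quenched peptide substrate alone read at 355 nm excitation and 520 nm emission; signal is fluorescence gain from T0 to T4 after four hours at room temperature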
Each line names hits and unclear results; the compound was inactive in the other large screens (follow-up assays come after a bar, where shown).

COC(=O)[C@H](C(C)C)N(CCc1cn(Cc2ccccc2)nn1)S(=O)(=O)c1ccccc1Br	none (no result: NRP1-CendR mod)
Cn1c(C(=O)N2COCC2(C)C)cc2c(=O)n3ccccc3nc21	proKLK7 act 48 | proKLK7 act conf 74 | EDANS interfere 70
O=S(=O)(CC1NCc2cc(F)ccc21)NC1CCCC1 (stereo not given)	none (no result: NRP1-CendR mod)
Cc1c(C(=O)NCc2ccc3c(c2)OCCO3)sc(=O)n1Cc1ccc2c(c1)OCO2	none
COc1cccc(CNC(=O)CN2CCCc3ccccc32)c1OC	none (no result: NRP1-CendR mod)
COc1cccc(-c2ccc(CC[C@H]3O[C@H]4CC[C@@H](CO)O[C@H]4C[C@H]3NS(C)(=O)=O)cc2)c1	none (no result: NRP1-CendR mod)
COc1ccc(CC(=O)OCC(=O)NC2CCCCC2)cc1	none
Cc1c2cccn2cc[n+]1C	proKLK7 act 18 | proKLK7 act conf 32 | EDANS interfere 27
O=C(Nc1cccc(-c2nc3ccccc3[nH]2)c1)c1cccc(NC(=O)c2ccco2)c1	proKLK7 act 34 | proKLK7 act conf inactive | EDANS interfere inactive
COc1ccc(OC)c(S(=O)(=O)N(CC(=O)NC2CCC(C)CC2)c2cc(C)cc(C)c2)c1 (stereo not given)	none (no result: NRP1-CendR mod)
COc1ccccc1-c1c(C)oc2c(CN3CCCC(C)C3)c(O)ccc2c1=O (stereo not given)	proKLK7 act 45 | proKLK7 act conf 72 | EDANS interfere 69
CC1(C)Cc2c(c(N3CCOCC3)nc3sc(-c4ccc(C(=O)O)o4)c(N)c23)CO1	proKLK7 act 46.1 | proKLK7 act conf 22.1 | EDANS interfere 22.9
COc1ccccc1-c1coc2c(CN3CCN(C)CC3)c(O)ccc2c1=O	proKLK7 act 80 | proKLK7 act conf 73 | EDANS interfere 73
CC1=C(C(=O)Nc2ccccn2)C(c2cn(C)nc2C)C2=C(CCCC2=O)N1 (stereo not given)	proKLK7 act 15 | proKLK7 act conf 19 | EDANS interfere 21
COc1ccc(-c2cc(C(=O)Nc3ccc(S(N)(=O)=O)cc3)c3ccccc3n2)cc1OC	proKLK7 act 131.0 | proKLK7 act conf 77.1 | EDANS interfere 94.7
Cc1ccc(-c2cc(C(=O)O)c3sc(N4CCCCC4)nc3n2)cc1	proKLK7 act 25 | proKLK7 act conf 19 | EDANS interfere 23
CC(C)[C@H](NC(=O)[C@H](Cc1ccccc1)NC(=O)OC(C)(C)C)C(=O)N1CCC2CCN(S(=O)(=O)c3ccccc3)CC21 (stereo not given in full)	none (no result: NRP1-CendR mod)
COC1=C[C@H](C(=O)NCc2ccc(Cl)cc2)C(C)C(c2ccccc2)CC1=O (stereo not given in full)	none (no result: NRP1-CendR mod)
COC(=O)[C@]12C[C@H](CC(=O)N3CCN(C(=O)c4ccco4)CC3)C(=O)N(Cc3ccco3)C1=C[C@H](COCc1ccccc1)O[C@@H]2C	none (no result: NRP1-CendR mod)
COC(=O)C1=CN(c2ccc(OC)cc2OC)C(N)=C(C#N)C1c1ccccc1F (stereo not given)	proKLK7 act 113.9 | proKLK7 act conf 18.8 | EDANS interfere 40.6
CCc1c(C2(O)CCCCC2)[nH]c2cnccc12	proKLK7 act 70 | proKLK7 act conf inactive | EDANS interfere 16
CNS(=O)(=O)c1ccc2c3c(cccc13)C(=O)N2C	proKLK7 act 35 | proKLK7 act conf 55 | EDANS interfere 66
CC(=O)Nc1ccc(NC(=O)c2cc(=O)c3ccc(C)cc3o2)cc1	proKLK7 act 15.3 | proKLK7 act conf inactive | EDANS interfere inactive
Nc1nc2nccc(-c3ccc(Cl)cc3)n2n1	proKLK7 act 56.9 | proKLK7 act conf 70.0 | EDANS interfere 84.6
COCCNC(=S)N(C)[C@H]1C[C@H]2c3[nH]c4c(-c5ccccc5)cccc4c3CCN2C(=O)[C@H]1[C@H](C)O	none (no result: NRP1-CendR mod)
CCN1C(=O)c2cccc3c(S(=O)(=O)N4CCCC4C(=O)O)ccc1c23 (stereo not given)	proKLK7 act 36.7 | proKLK7 act conf 22.4 | EDANS interfere 24.1
CN(C)C(CNC(=O)c1cc(-c2ccco2)nc2ccccc12)c1ccccc1 (stereo not given)	proKLK7 act 31.1 | proKLK7 act conf inactive | EDANS interfere inactive
NS(=O)(=O)c1ccc(CCNC(=O)c2ccc3c(c2)N(Cc2ccccc2)CCS3)cc1	none
CN[C@H]1C[C@H]2c3[nH]c4ccccc4c3CCN2C(=O)[C@H]1[C@H](C)O	proKLK7 act 28 | proKLK7 act conf 14 | EDANS interfere 13
C[C@H]1[C@@H](c2ccccc2)OC(O)([C@H](Cc2ccccc2)NC(=O)OC(C)(C)C)CN1C (stereo not given in full)	none (no result: NRP1-CendR mod, proKLK7 act)
COC(=O)[C@]12C[C@H](CC(=O)NCc3cccc4ccccc34)C(=O)N(Cc3cccc4ccccc34)C1=C[C@H](C(C)C)O[C@@H]2C1CC1	none (no result: NRP1-CendR mod)
CN(Cc1ccccc1)C(=O)Cn1nnc(-c2ccccc2)c1COc1ccccc1	none
CC(=O)Nc1ccc(NC(=O)/C=C/c2ccc3c(c2)OCO3)cc1	proKLK7 act 19 | proKLK7 act conf inactive | EDANS interfere 22
Cc1cc(=O)oc2cc(NS(=O)(=O)c3ccc(F)cc3)ccc12	NRP1-CendR mod 36.6, proKLK7 act 79.4 | proKLK7 act conf 64.8 | EDANS interfere 74.6
COC(=O)[C@]12C[C@H](CC(=O)NCCc3ccccc3OC)C(=O)N(CCc3ccc(OC)c(OC)c3)C1=C[C@H](C(C)(C)C)O[C@@H]2C	none (no result: NRP1-CendR mod)
C=CCn1cccc(C(=O)Nc2ccc(Cl)cc2)c1=O	none
CCN(CC)C(=O)[C@H]1C[C@H](CC(=O)NCCCOC)C(=O)N2CCc3c([nH]c4cc(-c5ccco5)ccc34)[C@]12C	proKLK7 act 164 | proKLK7 act conf 166 | EDANS interfere 206
O=C(COC(=O)c1ccccc1NCCO)Nc1ccc(S(=O)(=O)NC2=NCCCCC2)cc1	proKLK7 act 23 | proKLK7 act conf inactive | EDANS interfere inactive
COc1ccc(C(=O)NC(=S)Nc2ccc(NC(=O)c3ccco3)cc2)cc1[N+](=O)[O-]	none
O=C(Nc1nc(-c2ccccc2)cs1)c1ccco1	none
CCN1CCN(Cc2c(O)ccc3c(=O)c(-c4ccccc4OC)coc23)CC1	proKLK7 act 50 | proKLK7 act conf 73 | EDANS interfere 78
COC(=O)C1CCN(C(=O)c2cc(-c3ccco3)nc3ccccc23)CC1	proKLK7 act 48 | proKLK7 act conf 36 | EDANS interfere 27 | EDANS interf inactive
CCOc1ccc(-c2cc(C(=O)N3CCN(C)CC3)c3ccccc3n2)cc1	proKLK7 act 31 | proKLK7 act conf 49 | EDANS interfere 33 | EDANS interf inactive
COC(=O)c1ccc2c(c1)C(C)(C)C(/C=C/c1ccc(O)cc1)=[N+]2C	proKLK7 act 25.2 | proKLK7 act conf inactive | EDANS interfere inactive
Nc1ccc(-c2nc3ccc(C(=O)O)cc3s2)cc1	proKLK7 act 79.3 | proKLK7 act conf 75.3 | EDANS interfere 76.2
CCN(CC)S(=O)(=O)c1ccc(C)c(NC(=O)CNc2cccc(S(=O)(=O)N3CCCC3)c2)c1	none
CN1CCS/C1=C/C=C1/SC(=S)N(Cc2ccccc2)C1=O	none
CC(C)C[C@H]1CN([C@@H](Cc2ccccc2)CN2CCC[C@H]2CN2C(=O)C(=O)NC[C@@H]2Cc2ccccc2)C(=O)C(=O)N1CC1CCCCCC1	none (no result: NRP1-CendR mod)
